Source: PubChem (Broad Institute)
miR-122 inh – miR-122 suppressors via Renilla sensor increase, primary screen, cell-based, Huh7 psiCHECK-miR122, Renilla luciferase, single point; actives 0.14% (n = 340,000); activation, % at 12.5 µM; AID 623901, 2012; 48 h;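 active means mean activation of 30% or more, with every replicate also reaching 30%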;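 further: 0% = median of neutral control wells and 100% = median of positive control wells; higher luciferase signal means stronger suppression of miR-122 activity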
* hit, by the source's call. The sample as a whole holds a higher share of hits than the screen did.

SMILES	miR-122 inh
COc1ccccc1-c1cnc2c(c1)C(=O)N([C@H](C)CO)C[C@H](C)[C@@H](CN(C)Cc1ccccc1)O2	-4.9
C[C@H]1CN([C@@H](C)CO)C(=O)c2cc(-c3ccccc3)cnc2O[C@H]1CN(C)C(=O)Nc1ccc2c(c1)OCO2	-2.7
CCC(=O)N(C)C[C@@H]1Oc2ncc(-c3cccc(OC)c3)cc2C(=O)N([C@H](C)CO)C[C@@H]1C	-28.7
CCCC(=O)Nc1ccc2c(c1)C(=O)N(C)C[C@@H](OC)[C@H](C)CN[C@@H](C)CO2	-1.0
C[C@@H]1CN([C@H](C)CO)C(=O)c2cc(C#CC3(O)CCCC3)cnc2O[C@H]1CN(C)S(=O)(=O)c1ccc(F)cc1	-0.9
COc1ccc(NC(=O)Nc2ccc3c(c2)OC[C@H](C)NC[C@@H](C)[C@@H](OC)CN(C)C3=O)cc1	-1.6
C[C@H]1CN([C@@H](C)CO)C(=O)c2cc(C#CC3CC3)cnc2O[C@H]1CN(C)C	2.2
COc1cccc(NC(=O)N(C)C[C@H]2Oc3cc(C#Cc4ccccc4)ccc3S(=O)(=O)N([C@H](C)CO)C[C@@H]2C)c1	-19.2
C[C@H](CO)N1C[C@H](C)[C@@H](CN(C)C(=O)Nc2ccccc2F)Oc2ncc(-c3cccc(F)c3)cc2C1=O	-13.0
COC(=O)c1cc(=O)n2c(-c3ccc(OC)cc3)csc2n1	37.6*
C[C@@H]1CN([C@@H](C)CO)C(=O)Cc2cc(NC(=O)c3ccncc3)ccc2O[C@H]1CN(C)Cc1ccc(-c2ccccc2)cc1	31.5*
CO[C@@H]1CN(C)C(=O)c2ccc(NC(=O)C3CCC3)cc2OC[C@@H](C)NC[C@@H]1C	-0.4
CO[C@@H]1CN(C)C(=O)c2ccc(NC(=O)Nc3cccc(F)c3)cc2OC[C@@H](C)N(C)C[C@@H]1C	0.2
Cc1ccsc1/C=N/n1c(-c2ccco2)n[nH]c1=S	39.5*
C/C=C/c1ccc2c(c1)O[C@@H](CN(C)C(=O)c1cccnc1)[C@H](C)CN([C@@H](C)CO)S2(=O)=O	-7.1
CO[C@H]1CN(C)C(=O)c2cc(NC(=O)Nc3ccccc3)ccc2OC[C@H](C)NC[C@H]1C	-3.8
C[C@@H]1CN([C@@H](C)CO)C(=O)c2cc(C3=CCCCC3)cnc2O[C@H]1CN(C)Cc1cccc(F)c1	1.1
COc1cccc(NC(=O)N(C)C[C@@H]2Oc3cc(C#Cc4ccccc4)ccc3S(=O)(=O)N([C@H](C)CO)C[C@@H]2C)c1	4.3
CNC[C@@H]1Oc2cc(C#Cc3cccc(OC)c3)ccc2S(=O)(=O)N([C@@H](C)CO)C[C@@H]1C	48.7*
COCC#Cc1cnc2c(c1)C(=O)N([C@H](C)CO)C[C@@H](C)[C@H](CN(C)S(=O)(=O)c1cccc(OC)c1)O2	1.7
C[C@@H]1CN([C@@H](C)CO)C(=O)Cc2cc(NC(=O)NC3CCCCC3)ccc2O[C@H]1CN(C)Cc1ccncc1	3.0
COc1ccc(C#Cc2ccc3c(c2)O[C@H](CN(C)C(=O)NC2CCCCC2)[C@@H](C)CN([C@H](C)CO)S3(=O)=O)cc1	-27.0
C[C@H](CO)N1C[C@H](C)[C@@H](CN(C)CC2CCOCC2)Oc2ncc(C#CCc3ccccc3)cc2C1=O	-6.0
COCC(=O)Nc1ccc2c(c1)OC[C@@H](C)N(C(C)=O)C[C@H](C)[C@@H](OC)CN(C)C2=O	-0.6
COCC#Cc1cnc2c(c1)C(=O)N([C@H](C)CO)C[C@@H](C)[C@@H](CN(C)C(=O)Cc1cccnc1)O2	6.5
SMILES	miR-122 inh
CNC[C@@H]1Oc2cc(-c3ccc(OC)cc3)ccc2S(=O)(=O)N([C@H](C)CO)C[C@H]1C	6.6
COc1ccc(S(=O)(=O)N(C)C[C@@H]2Oc3cc(-c4cccc(F)c4)ccc3S(=O)(=O)N([C@@H](C)CO)C[C@H]2C)cc1	39.7*
C[C@@H]1CN([C@@H](C)CO)C(=O)c2cc(-c3cccnc3)cnc2O[C@@H]1CN(C)Cc1ccc(Oc2ccccc2)cc1	2.3
CO[C@H]1CN(C)C(=O)c2cc(NC(=O)Cc3ccccc3)ccc2OC[C@@H](C)N(C)C[C@@H]1C	0.5
CO[C@@H]1CN(C)C(=O)c2cc(NC(=O)Nc3ccccc3)ccc2OC[C@H](C)NC[C@H]1C	-2.3
C[C@H]1CN([C@@H](C)CO)C(=O)c2cccc(NS(=O)(=O)c3cccs3)c2O[C@@H]1CN(C)Cc1ccc(C(F)(F)F)cc1	-118.9
CC(C)CC#Cc1cnc2c(c1)C(=O)N([C@@H](C)CO)C[C@@H](C)[C@H](CN(C)C(=O)Nc1cc(F)ccc1F)O2	-0.5
CNC[C@@H]1Oc2ncc(C#Cc3ccncc3)cc2C(=O)N([C@H](C)CO)C[C@@H]1C	2.1
C[C@H](CO)N1C[C@H](C)[C@@H](CN(C)Cc2ccc3c(c2)OCO3)Oc2ncc(Br)cc2C1=O	-2.7
C[C@@H]1CN([C@@H](C)CO)C(=O)c2cc(-c3cccnc3)cnc2O[C@@H]1CN(C)S(C)(=O)=O	-8.8
Oc1c(Cl)cc(Cl)cc1/C=N/Nc1ncc(Br)cn1	62.2*
COCC#Cc1ccc2c(c1)O[C@@H](CN(C)C(=O)COC)[C@H](C)CN([C@H](C)CO)S2(=O)=O	2.1
N#Cc1cccc(NC(=O)Nc2cccs2)c1	35.8*
O=C(NNS(=O)(=O)c1ccc(Cl)cc1)c1cccs1	-115.6
C[C@H]1CN([C@@H](C)CO)S(=O)(=O)c2ccc(C#Cc3cccnc3)cc2O[C@H]1CN(C)C(=O)C1CC1	-6.1
CCCNC(=O)N(C)C[C@@H]1Oc2ncc(C#CCC(C)C)cc2C(=O)N([C@@H](C)CO)C[C@H]1C	1.6
CCCNC(=O)N1C[C@@H](C)[C@H](OC)CN(C)C(=O)c2cc(NS(=O)(=O)CC)ccc2OC[C@@H]1C	0.7
CCCCCCCCCCCCCCCC[n+]1ccccc1	49.2*
C[C@H](CO)N1C[C@H](C)[C@@H](CN(C)C(=O)c2ccccn2)Oc2ncc(-c3cccc(F)c3)cc2C1=O	-5.6
C[C@@H]1CCCCO[C@@H](CN(C)CC2CCCCC2)[C@@H](C)CN([C@H](C)CO)C(=O)c2cc(NC(=O)CCC(F)(F)F)ccc2O1	-103.8
C[C@@H]1CN([C@H](C)CO)C(=O)c2cc(-c3ccccc3F)cnc2O[C@H]1CN(C)Cc1ccccc1F	-35.7
C[C@H](O)C#Cc1ccc2c(c1)O[C@@H](CN(C)Cc1ccc(-c3ccccc3)cc1)[C@H](C)CN([C@H](C)CO)S2(=O)=O	45.3*
C[C@H]1CN([C@@H](C)CO)C(=O)Cc2cc(NS(=O)(=O)c3ccc(F)cc3)ccc2O[C@H]1CN(C)Cc1ccc(C(=O)Nc2ccccc2N)cc1	-113.8
C[C@H]1CN([C@@H](C)CO)C(=O)c2cc(C#CC3(O)CCCC3)cnc2O[C@H]1CN(C)S(=O)(=O)c1ccc(F)cc1	2.2
C[C@@H]1CN([C@H](C)CO)S(=O)(=O)c2ccc(-c3ccccc3)cc2O[C@H]1CN(C)Cc1ccccc1C(=O)O	-12.4
Cc1ccc(-c2cnc3c(c2)C(=O)N([C@@H](C)CO)C[C@@H](C)[C@H](CN(C)C(=O)Cc2cccnc2)O3)cc1	4.0
C/C=C/c1ccc2c(c1)O[C@H](CN(C)C(=O)c1cnccn1)[C@H](C)CN([C@@H](C)CO)S2(=O)=O	44.3*
